# Source: PubChem (National Center for Advancing Translational Sciences (NCATS))
# Shown is part of a subset that was picked to be rich in hits.
# GCN5L2 inh – GCN5L2 (KAT2A) acetyltransferase inhibition | GCN5L2 HAT assay, ThioGlo1 CoA-SH fluorescence | AID 504327 | Q92830 | Potency, µM (doses to about 58.9 µM), inactives show at the top dose activity change, negative = inhibition, usual class: inhibitors | hit rate 0.21% among 390,000
# Target sequence (Q92830 whole entry, looked up): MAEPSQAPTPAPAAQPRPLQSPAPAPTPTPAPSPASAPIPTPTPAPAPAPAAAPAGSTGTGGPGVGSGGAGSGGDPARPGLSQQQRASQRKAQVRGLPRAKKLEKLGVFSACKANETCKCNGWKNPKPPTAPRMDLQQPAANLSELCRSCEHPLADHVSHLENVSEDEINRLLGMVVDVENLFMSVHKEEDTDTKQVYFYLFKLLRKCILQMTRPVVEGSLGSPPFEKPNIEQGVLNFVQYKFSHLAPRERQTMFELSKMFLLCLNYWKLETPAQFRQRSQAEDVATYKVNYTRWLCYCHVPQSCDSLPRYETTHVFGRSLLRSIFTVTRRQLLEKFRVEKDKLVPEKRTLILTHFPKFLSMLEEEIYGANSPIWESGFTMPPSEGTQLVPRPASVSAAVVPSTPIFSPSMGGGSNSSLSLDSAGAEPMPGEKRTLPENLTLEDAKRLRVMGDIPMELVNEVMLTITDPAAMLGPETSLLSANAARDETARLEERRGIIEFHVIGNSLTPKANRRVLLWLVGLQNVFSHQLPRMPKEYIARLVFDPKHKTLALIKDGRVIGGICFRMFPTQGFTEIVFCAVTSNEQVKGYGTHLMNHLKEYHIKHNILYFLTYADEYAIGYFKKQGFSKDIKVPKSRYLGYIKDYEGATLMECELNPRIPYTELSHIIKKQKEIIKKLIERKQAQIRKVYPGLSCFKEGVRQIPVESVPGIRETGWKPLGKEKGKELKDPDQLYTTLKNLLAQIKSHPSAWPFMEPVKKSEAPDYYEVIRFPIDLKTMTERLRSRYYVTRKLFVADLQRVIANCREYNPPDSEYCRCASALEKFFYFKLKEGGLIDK
#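 Titration-based screen in which CoA formation is detected via maleimide probe ThioGlo1 (50uM) turning fluorescent on thiol reaction; substrates H3(1-25) 75uM and acetyl-CoA 70uM, GCN5L2 20nM, 20 min incubation at room temperature.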
# APE1 inh-1 – blocks human APE1 abasic DNA cleavage. Potency, µM (top dose mostly 65.8 µM), inactives show top-dose activity change, negative = inhibition, most hits filed as inhibitors. recombinant APE1, TAMRA/BHQ-2 abasic DNA cleavage fluorescence. AID 2517. hit rate 0.35% among 350,000;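 note: plate controls were vehicle for no effect and reference inhibitor for full effect; nearly all actives have a fitted effect of over 55% in size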
#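 Incision of a quenched TAMRA/BHQ-2 THF abasic-site duplex (50 nM) by 0.75 nM APE1, after 15 min compound preincubation, measured as fluorescence increase over three 60 s reads. Values normalized to buffer, DMSO and NSC13755 control wells.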
# BLM inh-1 – blocks DNA unwinding by human BLM helicase | recombinant BLM DNA unwinding, fluorescence dequenching | hit rate 0.2% among 350,000 | Potency, µM (series often up to 56.1 µM), for the others: at the highest dose activity change, negative = inhibition, hits mostly inhibitors | AID 2528;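 note: plate controls were vehicle for no effect and no enzyme for full effect; nearly all actives have a fitted effect of over 35% in size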
# L3MBTL1 block – inhibitors of human L3MBTL1. AID 485360. Q9Y468. AlphaScreen L3MBTL1–H3K9me1 peptide binding. hit rate 0.66% among 230,000. Potency, µM (titrated, usually from 57.1 µM), without a hit: at the top dose activity, negative = inhibition, usual class: inhibitors; note: nearly all actives have a fitted effect of over 60% in size
#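 L3MBTL1 (50 nM) pre-complexed 30 min with biotinylated H3(1-15)K9me1 peptide (75 nM), then compounds added for 30 min at room temperature; AlphaScreen streptavidin donor/nickel chelate acceptor beads (10 ug/mL final) read after 30 min dark incubation.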
# KDM4E inh – inhibitors of human JMJD2E histone demethylase | hit rate 1.6% among 230,000 | JMJD2E catalytic domain, FDH-coupled NADH fluorescence (FDH is formaldehyde dehydrogenase) | Potency, µM (highest dose often 57.1 µM), inactives show at the top dose activity change, negative = inhibition, most hits filed as inhibitors | B2RXH2 | AID 2147; active = well fitted inhibition curve with a large enough effect, not every such curve was filed as active; inconclusive = small, poorly fitted or top-dose-only effect, or another doubt; inactive = no such curve, though single readings can be large or run the other way;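 note: 0% = wells with enzyme and -100% = buffer wells without enzyme; nearly all actives have a fitted effect of over 50% in size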
# RECQ1 inh-1 – inhibitors of human RECQ1 DNA helicase. P46063. RECQ1 DNA unwinding, red fluorescence kinetic read. Potency, µM (top dose mostly 57.3 µM), for the others: at the highest dose activity, negative = inhibition, most hits filed as inhibitors. hit rate 0.54% among 240,000. AID 2549;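 note: plate controls were vehicle for no effect and no enzyme for full effect; nearly all actives have a fitted effect of over 30% in size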
#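 RECQ1T1 50 nM; forked duplex (20 bp + 30-nt ss tails) 200 nM, ATP 2 mM final; pH 8.0, 2 mM MgCl2, 2.5 ug/ml poly(dI-dC); 15 min compound preincubation; discontinuous kinetic read over 2 h at RT.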
# APE1 dye cs – DNA dye displacement counter-screen activity; shares compounds with APE1 inh-1; DNA fluorescent dye displacement counterscreen, fluorescence; Potency, µM (doses to about 28.5 µM), for the others: at the top dose activity change, negative = inhibition, usual class: inhibitors; hit rate 7% among 480;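 note: loss of thiazole orange fluorescence as the dye is displaced from duplex DNA; 0% = ThO with dsDNA and no compound and -100% = ThO without dsDNA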
# Endo IV inh – counter-screen for APE1 inhibitors: inhibitors of E. coli endonuclease IV; Potency, µM (doses to about 27.1 µM), for the others: at the top dose activity change, negative = inhibition, hits mostly inhibitors; shares compounds with APE1 inh-1; hit rate 4% among 560; E. coli Endo IV, fluorogenic AP-site DNA cleavage;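 note: plate controls were uninhibited enzyme wells for no effect and no enzyme buffer wells for full effect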
# APE1 inh-2 – confirmation of inhibitors of human APE1 endonuclease; purified APE1, fluorogenic abasic-site DNA cleavage; Potency, µM (series often up to 57.1 µM), without a hit: at the top dose activity change, negative = inhibition, hits mostly inhibitors; shares compounds with APE1 inh-1; hit rate 44% among 750; AID 2572; note: nearly all actives have a fitted effect of over 30% in size
# APE1 FP – APE1 (human) DNA binding inhibition, fluorescence polarization; shares compounds with APE1 inh-1; APE1 binding to TAMRA-labelled double-stranded DNA, fluorescence polarization displacement; Potency, µM (highest dose often 28.5 µM), for the others: at the top dose activity, negative = inhibition, most hits filed as inhibitors; hit rate 7% among 480; AID 2573
# BLM inh-2 – BLM (human) helicase inhibition, confirmation; shares compounds with BLM inh-1; BLM DNA unwinding, fluorescence quenching, biochemical; Potency, µM, for inactives: max response, negative = inhibition, actives largely listed as inhibitors; hit rate 40% among 220; AID 2585;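 note: strand separation dequenches TAMRA so unwinding raises red fluorescence; series mostly up to about 69 µM; nearly all actives have a fitted effect of over 45% in size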
# RECQ1 inh conf – confirmation of human RECQ1 helicase inhibitors; shares compounds with RECQ1 inh-1; RECQ1 helicase DNA unwinding, fluorescence; Potency, µM (top dose mostly 229 µM), inactives show at the top dose activity change, negative = inhibition, usual class: inhibitors; hit rate 28% among 610; AID 2708; note: nearly all actives have a fitted effect of over 45% in size
# RECQ1 ADP FP – ADP displacement flagged in RECQ1 inhibitor counter-screen | Potency, µM (titrated, usually from 228 µM), without a hit: top-dose activity change, negative = inhibition, usual class: inhibitors | ADP fluorescence polarization displacement counterscreen | hit rate 27% among 530 | AID 2711 | shares compounds with RECQ1 inh-1; note: nearly all actives have a fitted effect of over 45% in size
# RECQ1 inh-2 – RECQ1 helicase inhibition confirmed, round 2 | shares compounds with RECQ1 inh-1 | recombinant RECQ1 DNA unwinding, red fluorescence | Potency, µM (series often up to 119 µM), for inactives: top-dose activity, negative = inhibition, usual class: inhibitors | hit rate 15% among 1,100 | AID 504841; note: nearly all actives have a fitted effect of over 50% in size
# An asterisk follows results filed as active; i = inactive; ? = inconclusive; . = not tested or not shown; [ ] = another dose, or the depositor's remark. Unless noted, calls come from the whole dose curve; as a rule, active = well fitted curve in the direction sought with a large enough effect; inconclusive = small, poorly fitted or top-dose-only effect, or another doubt; inactive = no such curve, though single readings can be large; an effect the other way counts as inactive or inconclusive. Unless noted, % is set by controls: 0 for no effect and ±100 for the full control effect; potency is the fitted concentration of half-maximal effect.
SMILES,GCN5L2 inh,APE1 inh-1,BLM inh-1,L3MBTL1 block,KDM4E inh,RECQ1 inh-1,APE1 dye cs,Endo IV inh,APE1 inh-2,APE1 FP,others
O=C(NC(Cc1c[nH]c2ccccc12)C(=O)O)/C(=C/c1ccc(F)cc1)NC(=O)c1ccccc1 (centres undefined),-12%,0%,-4%,.,-5%,-3%,.,.,.,.,RECQ1 inh conf=9%;RECQ1 ADP FP=0%
CO[C@H]1C[C@H](O[C@H]2[C@H](C)[C@@H](O[C@@H]3O[C@H](C)C[C@H](N(C)C)[C@H]3OC(C)=O)[C@@H](C)C[C@]3(CO3)C(=O)[C@H](C)[C@@H](OC(C)=O)[C@@H](C)[C@@H](C)OC(=O)[C@@H]2C)O[C@@H](C)[C@@H]1OC(C)=O,.,2%[21 µM],.,.,.,.,.,.,.,.,
O=C(NN1C(=O)/C(=C/C=C/c2ccco2)SC1=S)c1ccncc1,-10%,4.5µM*,2%,.,20µM*,3.5µM*,1%,86%,4.5µM*,?,RECQ1 inh conf=22µM*;RECQ1 ADP FP=13µM*
CC1CCC/C(=C\Nc2ccc(O)cc2)C1=O (centres undefined),-15%,-5%,-8%,?,?,?,.,.,.,.,RECQ1 inh-2=-28%
Cc1ccnc(NC(c2cc(C)ccc2O)c2ccc3cccnc3c2O)c1 (centres undefined),-6%,.,-8%,.,.,.,.,.,.,.,
CC(=O)NCCNc1ncnc2ccc(-c3ccccc3C(F)(F)F)cc12,-10%,0%,3%,.,.,-1%,.,.,.,.,
Cc1cc2ccccn2c1C(=O)Nc1cccc(Cl)c1,-9%,-3%,-6%,40%,?,-8%,.,.,.,.,
CCSc1ccc(-c2ccco2)nn1,-17%,0%,10µM*,.,?,-22%,.,.,.,.,BLM inh-2=?
O=C1C=C(O)c2cccc(O)c2C1=O,?,?,0%,.,7.9µM*,?,-3%,-3%,-4%[24.4 µM],2%,RECQ1 inh-2=-11%
CC1(C)CCCN(C(=O)c2coc(=O)c(Br)c2)C1,-25%,4µM*,30%,6.3µM*,?,11µM*,.,.,1.3µM*,.,RECQ1 inh conf=20µM*;RECQ1 ADP FP=-6%[91.9 µM]
